# Out of some 6,900 compounds screened, fewer than 10 were called active. The list is a sample of the results. A number with no mark means an inactive call. The call rests on the fitted dose curve; in most records, active means well fitted curve in the direction sought with a large enough effect; inconclusive means small, poorly fitted or top-dose-only effect, or another doubt; inactive means no such curve, though single readings can be large or run the other way.
# Biological target: Metallo-beta-lactamase type 2 (Klebsiella pneumoniae) (UniProt C7C422)
# Sequence (C7C422 whole entry, looked up): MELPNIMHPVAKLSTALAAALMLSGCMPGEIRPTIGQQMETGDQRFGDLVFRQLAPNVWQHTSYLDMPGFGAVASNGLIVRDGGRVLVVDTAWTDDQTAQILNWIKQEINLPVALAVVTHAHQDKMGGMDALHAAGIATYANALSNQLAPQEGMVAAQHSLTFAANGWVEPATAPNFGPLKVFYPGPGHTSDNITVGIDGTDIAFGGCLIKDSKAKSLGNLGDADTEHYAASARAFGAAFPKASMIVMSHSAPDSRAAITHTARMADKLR
# Assay: qHTS to identify inhibitors of the New Delhi Metallo-beta-lactamase (NDM): primary screen against the NCATS Gemini Collection; further: % of control where 0% means no effect
# Conditions: NDM-1 enzyme, meropenem hydrolysis, absorbance 300 nm; series mostly up to 38.4 µM; activity % (negative = inhibition): at the top concentration
# Text: Assay Submitter (PI): James Inglese Ph.D., Patricia Dranchak Ph.D., Mahesh Aitha Ph.D. Assay Development and Screening Technology Laboratory (ADST) National Center for Advancing Translational Sciences (NCATS), Rockville, MD National Institute of Health (NIH), Bethesda, Maryland The metallo-beta-lactamases (MBL) are a main antibiotic resistance mechanism evolved by bacteria. There is an urgent clinical need for MBL inhibitors to mitigate this growing threat. To support a machine-based learning study, qHTS has been used to experimentally test inhibitors identified by prediction tools.
# PROTOCOL TABLE (as described by Inglese et al., 2007) SEQUENCE No. (e.g., 1, 2, 3, etc.); […] (e.g., enzyme, Incubation, Reagent, etc.); VALUE; DESCRIPTION 1; NDM-1; 4 uL of 3 nM enzyme [2 nM final] in 50 mM HEPES (pH 7.0), 1 uM […], 0.01% Tween20; Use BioRaptr to dispense into Aurora black, clear bottom low base 1536-well plates 2; Compounds; 23 nL; Use Pin Tool (Wako) to transfer DMSO control and library compounds in DMSO 3; Incubate; >30 min 4; Reagent; 2 uL of 150 uM meropenem [50 uM final] 5; Incubate; 30 min. 6; Detector; Absorbance at 300 nm (bandwidth = 5 nm, 25 flashes/well) on Tecan Infinity NOTES (numbers refer to sequence above) 1; Column 1 of each plate received assay buffer without enzyme and columns 2-48 received enzyme for a final assay concentration of 2 nM. 2; Control plate contained DMSO in columns 1, 2, 3, and 4. 3; Compound interaction with enzyme. 4; Meropenem substrate was prepared in the same assay buffer as step 1 for a final assay concentration of 50 uM and added to all wells across the assay plates. 5; Substrate interaction with enzyme, plateau phase of kinetics. 6; Default reader settings were applied for absorbance read at 300 nm, bandwidth = 5 nm, 25 flashes/well. References: Inglese J, Shamu CE, Guy RK. 2007. Reporting data from high-throughput screening of small-molecule libraries. Nat Chem Biol. doi:10.1038/nchembio0807-438 Yasgar A, Shinn P, Jadhav A, Auld D, Michael S, Zheng W, Austin CP, Inglese J, Simeonov A. 2008. Compound Management for Quantitative High-Throughput Screening. J Lab Autom 13:79 - 89. doi:10.1016/j.jala.2007.12.004
row,SMILES,activity % (negative = inhibition)
1,Cc1cn2nc(C(=O)N3CCC(C(=O)NCc4ccccn4)CC3)cc2c(=O)[nH]1,18.9%
2,Cn1cc(CN2C[C@H](C(=O)Nc3nccs3)C[C@@H]2c2cccc(C(F)(F)F)c2)cn1,4.37% [at 57.5 µM]
3,COc1ccc(C(=O)N2CCC[C@H]2c2nc(-c3ccccc3)no2)cc1,5.95%
4,COc1ccc(NC(=O)c2nc3sccn3c2-c2cccc(OC)c2)cc1,27.7%
5,C[C@@H]1CN(C(=O)CN2CCN(c3ncccn3)CC2)C[C@@]1(O)C1CCC1,14.1%
6,Cc1nc(C)c(C(=O)N2CCC(Cc3nc(C4CC4)n[nH]3)CC2)s1,18.2%
7,Cn1cc(CN2CCN(c3ccc(C#N)cn3)CC2)c(-c2ccccc2)n1,12.2%
8,CCc1cc(=O)n(CC(=O)N2CCN(c3ccccc3OC)CC2)c(-c2ccccc2)n1,-0.786%
9,COCCN1C[C@@H]2[C@H](c3ccccc31)[C@@H](CO)[C@@H](c1ccccc1)N2C(=O)COC(C)=O,4.01%
10,Cc1ccc(CNC(=O)N(C)CC2CCOCC2)cc1,-0.782%
11,COCC(=O)N1CCC(C2CCN(C(=O)c3ccncc3)CC2)C1 (stereo not given),-0.46%
12,COc1cccc(CCC(=O)N2CCC3(CC2)N=C(c2ccccc2)NO3)c1,16.3%
13,CCN1c2cc(C(=O)NCc3cccc(OC)c3)ccc2C(=O)N2CCCCCC21 (stereo not given),-1.41%
14,c1coc(-c2nnc([C@H]3CCN(Cc4c[nH]c5ccccc45)C3)o2)c1,37.1% [at 57.5 µM]
15,C[C@@H]1CN(C2(C(=O)NCc3n[nH]c4c3CCC4)Cc3ccccc3C2)C[C@H](C)O1,0.0426%
16,CCOC(=O)C1c2c(OC)ccc3c2C(=CC(C)(C)CO3)CN1C(=O)C1CC1 (stereo not given),2.76%
17,Cc1cccc(-c2nc3ccc(C(=O)NC4CCCCCC4)cc3o2)n1,29% [at 57.5 µM]
18,O=C1CCN(C(=O)[C@@H]2CCCN2C(=O)Nc2ccccc2)CCCCCCN1,-1.52%
19,CCc1ccc(NC(=O)Cn2nc3n(c2=O)CCCC3)cc1,-0.266%
20,COCC1CN(C)CC12CCN(Cc1sccc1C)CC2 (stereo not given),-2.49%
21,Fc1ccccc1-c1noc(NCCc2ccc(Cl)cc2)n1,14.8%
22,Nc1nc(CCC(=O)N[C@@H]2[C@@H](Cc3ccccc3)[C@H]3OCC[C@@H]23)cs1,-5.81%

row,SMILES,activity % (negative = inhibition)
1,O=C([C@H]1C[C@H](Oc2cccnc2)CN1C(=O)c1ccc2ccccc2n1)N1CCOCC1,27%
2,O=S(=O)(c1cnc[nH]1)N1CCC(c2nc(CCOCC3CC3)no2)C1 (stereo not given),-2.63%
3,CCc1ccc(CN2CCN(c3ccc(C(N)=O)cn3)CC2)nc1,17.8%
4,COCC(=O)N(C1CCOCC1)C1CCN(C(=O)c2cccnc2C)CC1,10.8%
5,CC(C)CCN1CCC(N2CCN(C(=O)c3ccc(Br)o3)CC2)C1=O (stereo not given),57%
6,Cc1cc(C(=O)NC2CCCC2)c2c(C3CCNC3)noc2n1 (stereo not given),1.69%
7,CCS(=O)(=O)N1CCC2(CCC2OC)CC1 (stereo not given),27.6%
8,Cc1cnc(CC2CCN(S(=O)(=O)c3ccc4c(c3)CCC4)CC2)n1CC1CC1,12.7%
9,CC1CCCCN1Cc1nnc2cc(-c3nc(-c4ccccc4)no3)ccn12 (stereo not given),11.3%
10,COc1ccc(CN2CCc3nc(N4CCN(C)CC4)[nH]c(=O)c3CC2)c(OC)c1OC,2.04%
11,Cn1nc2n(c1=O)CCN(C1CCSCC1)CC2,2.04%
12,COc1ccccc1CC(=O)Nc1cccn2nc(C(C)C)nc12,4.57%
13,O=C(C1CCCN([S+](=O)([O-])c2cccc(C(F)(F)F)c2)C1)N1CCC(c2nc3ncccc3[nH]2)C1 (stereo not given),3.41%
14,O=C(COc1cccc(-c2nnc3n2CCCC3)c1)NCc1ccccc1,-4.92%
15,CCNC(=O)c1c(C)oc2c1CN(Cc1ccc(Br)o1)CC2,6.18%
16,COc1ccc2c(c1)c(CN1C[C@@H](CO)[C@H](c3nc(C)no3)C1)cn2C,23.1%
17,Nc1nc(CCC(=O)N[C@@H]2COCC[C@H]2Oc2ccc(CO)cc2)cs1,-3.81%
18,Cc1cccc2c1O[C@H]1[C@H](CO)CN([S+](=O)([O-])c3cccs3)[C@@H]21,4.48%
19,Cc1cccc(C(=O)N2CC[C@H]3C(=O)NCCCCCCN(Cc4ccncc4)[C@@H]3C2)c1,1.14%
20,Fc1ccc2nc(CO[C@H]3CN(C4CCOCC4)C[C@H]3F)[nH]c2c1,3.56% [at 57.5 µM]
21,O=C(c1ccccc1)N1CCC2(CC(Cc3ccccc3)=NO2)C1 (stereo not given),9.1% [at 57.5 µM]
22,CCc1nc2c(c(-c3ccc(O)cc3)n1)CN(Cc1ccc(NC(C)=O)cc1)CC2,13.5%

row,SMILES,activity % (negative = inhibition)
1,Cc1ncnc(N2CCN(C(=O)C3CCN(C(=O)C4CC4)CC3)CC2)c1C,7.66%
2,O=C(CC1CCOCC1)Nc1ccc(N2CCOCC2)cc1,-5.65%
3,CCNc1ncc(C(=O)N[C@H](C2CCNCC2)C2CC(O)C2)cn1 (stereo not given in full),21.5%
4,CCOC(=O)C1(Cc2ccccc2F)CCCN(C(=O)c2ccc3c(c2)OCCO3)C1 (stereo not given),-0.209%
5,O=C(NC1CC(c2nnc(CO)n2C2CC2)C1)c1ccc2c(c1)CCO2 (stereo not given),-1.33%
6,Nc1nc(CCCNC(=O)C2CC(=O)N(Cc3ccccn3)C2)cs1 (stereo not given),5.55%
7,Fc1ccc(-c2cccc(CN3CC4CCC(C3)N4c3ccc(C(F)(F)F)cc3)c2)c(F)c1,5.91%
8,CC(=O)Nc1cccc(-c2ncc3c(n2)OCCN(CC2CC2)C3=O)c1,23.9% [at 57.5 µM]
9,CN(C)CC1(O)CCN(C(=O)Cn2cc(C(=O)C3CC3)c3ccccc32)C1 (stereo not given),69.4%
10,Nc1ncccc1CNC(=O)[C@H]1CCC[C@H](O)C1,16.9%
11,COc1ccc(-c2cc(-c3ccncc3)cn3cncc23)cc1,2.77% [at 57.5 µM]
12,O=C1NCCOCCCN(S(=O)(=O)c2ccccc2)[C@H]2CCCC[C@@H]12,77.7%
13,Cc1cc(C(=O)N2CC(N(C(=O)NC(C)C)C3CCOCC3)C2)nn1C,-2.63%
14,Cc1[nH]c2ccccc2c1CC(=O)NCc1ccccc1-n1cncn1,7.08%
15,COC(=O)N1CCN(Cc2cc(=O)c3cc(F)ccc3[nH]2)CC1,14%
16,CCCN(C)C(=O)c1c(-c2ccc(F)cc2)noc1[C@H](C)O,-10.9% [at 57.5 µM]
17,O=C(NCc1nc(-c2ncccn2)no1)C1CC2(CCNCC2)CN1 (stereo not given),-0.57%
18,CC(C)N1CC[C@@H]2[C@H]1C(=O)NC[C@H](CCC(=O)NCc1ccc(F)cc1)N2C,28% [at 57.5 µM]
19,Cc1cccc(O[C@H]2COCCN(c3nc4ccccc4o3)C2)n1,14.5% [at 57.5 µM]
20,COc1ccc(NC(=O)C2CCN(C(=O)c3ncn4c3COC(c3ccccc3)C4)CC2)cc1Cl (stereo not given),24.2%
21,CC1(NC(=O)C2CC2)CN(Cc2nc(-c3ccccc3OCc3ccccc3)cs2)C1,3.21% [at 57.5 µM]
